rTrxR1 inhibitor: rat TrxR1 inhibition; O89049; recombinant rTrxR1, NADPH fluorescence consumption, selenite substrate; Potency, µM (titrated, usually from 114 µM), for the others: at the top dose activity change, negative = inhibition, actives largely listed as inhibitors; actives 1% (n = 390,000); also: % is scaled to controls: 0 for no effect and ±100 for the full control effect; nearly all actives have a fitted effect of over 65% in size
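Rat TrxR1 (90 nM in the dispensed reagent) was pre-reduced with 400 uM NADPH for 5 min at room temperature, then incubated with compound for 15 min. After 400 uM selenite was added, NADPH fluorescence (Ex 340/Em 450 nm) was followed for 8 min.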
GRP78 ERSR act: inducers of ER stress response in human glioma cells; U87-MG GRP78 promoter luciferase reporter, 16 h; Potency, µM, inactives show at the top dose activation, hits mostly activators; actives 0.02% (n = 420,000); also: series mostly up to about 76 µM; % of control where 0% means no effect; nearly all actives have a fitted effect of over 35% in size
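Stably transfected U87-MG glioma cells carrying a GRP78-based luciferase sensor; 16 h compound incubation. Luminescence end-point read 10 min after Bright-Glo addition at room temperature.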
IDH1 R132H inh: inhibitors of human mutant IDH1 R132H. actives 0.093% (n = 390,000). O75874. Potency, µM (titrated, usually from 76.6 µM), without a hit: at the top dose activity change, negative = inhibition, most hits filed as inhibitors. IDH1-R132H enzyme, NADPH consumption, diaphorase/resazurin fluorescence; also: % is scaled to controls: 0 for no effect and ±100 for the full control effect; nearly all actives have a fitted effect of over 65% in size
Target sequence (O75874 whole entry R132H, stated change not applied): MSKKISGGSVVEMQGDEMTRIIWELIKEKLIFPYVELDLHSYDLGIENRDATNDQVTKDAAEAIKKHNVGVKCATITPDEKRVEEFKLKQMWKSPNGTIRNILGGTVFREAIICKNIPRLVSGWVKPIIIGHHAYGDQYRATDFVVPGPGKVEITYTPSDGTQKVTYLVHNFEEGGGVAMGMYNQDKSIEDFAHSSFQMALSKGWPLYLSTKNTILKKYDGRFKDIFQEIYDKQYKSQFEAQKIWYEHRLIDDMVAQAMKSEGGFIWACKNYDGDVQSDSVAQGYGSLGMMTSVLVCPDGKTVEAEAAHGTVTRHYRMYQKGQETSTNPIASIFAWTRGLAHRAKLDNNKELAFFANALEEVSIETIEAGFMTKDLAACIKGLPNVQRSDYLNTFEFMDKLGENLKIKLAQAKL
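IDH1-R132H (0.5 ug/mL dispensed) in pH 7.5 Tris buffer was preincubated 30 min with compound, then given a substrate mix of 0.016 mM NADPH and 2 mM alpha-KG for 80 min at room temperature; remaining NADPH was read by diaphorase/resazurin fluorescence.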
Anesthetic bind: candidate novel general anesthetic via apoferritin binding. Potency, µM (top dose mostly 77.5 µM), for inactives: top-dose activity change, negative = displacement, hits mostly inhibitors. actives 0.074% (n = 350,000). AID 485281. apoferritin/1-aminoanthracene competitive binding, fluorescence; also: % is scaled to controls: 0 for no effect and ±100 for the full control effect; nearly all actives have a fitted effect of over 20% in size
Target sequence (P02791 2-175 limits assumed): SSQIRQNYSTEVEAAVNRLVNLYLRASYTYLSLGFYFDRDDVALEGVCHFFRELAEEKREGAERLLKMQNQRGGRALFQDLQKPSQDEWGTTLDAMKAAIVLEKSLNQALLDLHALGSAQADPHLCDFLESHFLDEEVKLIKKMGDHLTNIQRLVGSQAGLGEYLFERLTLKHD
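Concentration-response curves derived by four-parameter Hill fitting of normalized fluorescence, where compounds displaced 1-AMA from 10 uM horse apoferritin following a brief 10 min room-temperature incubation; propofol titration acted as positive control.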
TrxR1 substrate: rat thioredoxin reductase 1 substrate activity. actives 0.01% (n = 390,000). purified TrxR1 substrate turnover, NADPH consumption readout. AID 588456. Potency, µM (top dose mostly 114 µM), for inactives: at the top dose activity change, negative = substrate turnover; also: % is scaled to controls: 0 for no effect and ±100 for the full control effect; nearly all actives have a fitted effect of over 50% in size
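Rat TrxR1, dispensed at 90 nM, was prereduced with 400 uM NADPH (final) for 5 min at ~22 deg C, then incubated with compound 15 min before 400 uM selenite. A first-read NADPH fluorescence drop versus no-compound background flagged substrates.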
ALOX12 inh: ALOX12 (human) lipoxygenase inhibition; P18054; purified 12hLO, xylenol orange hydroperoxide absorbance; AID 1671190; actives 1.1% (n = 580,000); Potency, µM (highest dose often 108 µM), inactives show top-dose activity change, negative = inhibition, hits mostly inhibitors; also: % is scaled to controls: 0 for no effect and ±100 for the full control effect
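Purified human 12hLO (150 nM final) in 25 mM Hepes, 0.01% Triton X-100, pH 7.0 was preincubated 15 min at room temperature with compound. Then 40 uM arachidonic acid was added, 30 min. Hydroperoxide was read by Fe-XO absorbance ratio 573/405 nm.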
Active calls of the source: *; i = inactive; ? = inconclusive; nt = no result shown; ! = not confirmed by another sample; [ ] = dose if it differs, or a comment. Shown are actives, neighbours in structure and some others; about 1.7% of the full set was active somewhere. Calls follow the shape of the dose curve; as a rule, active = well fitted curve in the direction sought with a large enough effect; inconclusive = small, poorly fitted or top-dose-only effect, or another doubt; inactive = no such curve, though single readings can be large; an effect the other way counts as inactive or inconclusive. Potency is read from the fitted curve at half-maximal effect.

SMILES	rTrxR1 inhibitor	GRP78 ERSR act	IDH1 R132H inh	Anesthetic bind	TrxR1 substrate	ALOX12 inh
COc1ccccc1CNc1nc(-c2ccccc2)cs1	nt	nt	nt	nt	nt	14µM*
CC(C)S(=O)(=O)c1oc(-c2cccs2)nc1S(=O)(=O)c1ccc(F)cc1	0.71µM*	-11%	36%	-10%	29%	1%
CCCN(CC1CCOC1)S(=O)(=O)c1ccc(C(C)C)cc1 (centres undefined)	nt	nt	nt	nt	nt	-8%
Cn1cccc1C(=O)NC1CCc2nnc(C3CC3)n2CC1 (centres undefined)	nt	nt	nt	nt	nt	59%
CN(C)c1ccc(C(=O)c2ccc(O)cc2O)cc1	7%[57.1 µM]	2%	6%	-13%	-9%	?
CC(Oc1ccc(C#N)cc1)C(=O)NOCc1ccccc1 (centres undefined)	nt	nt	nt	nt	nt	-15%
COc1cccc(-c2nc3ccccc3s2)c1O	4%[57.1 µM]	-8%	-3%	68%	-1%[57.1 µM]	24%
CCOC(=O)c1[nH]c(C)c(CCC(=O)N2CCC(C(=O)NCCN(C)C3CCCCC3)CC2)c1C	nt	nt	nt	nt	nt	8%
Cc1noc(C)c1C(=O)N1CCC2(CC1)CN(Cc1cc(C(F)(F)F)cc(C(F)(F)F)c1)C2	nt	-4%	nt	nt	nt	-3%[57.4 µM]
Fc1ccc(CN2CCn3c(nnc3-c3cccnc3)C2)cc1	nt	nt	nt	nt	nt	-2%[6.33 µM]
COCCn1c(SCC(=O)c2ccc3c(c2)OCCO3)nnc1-c1ccco1	?	-4%	5%	-14%	6%	?
Cc1cc(=S)[nH]c2c(C)cccc12	-9%	-4%	9%	-15%	-7%	1.1µM*!
CCN(CC)C(=O)C(C)[C@@H]1CC[C@@]2(C)Cc3sc(NC(=O)C4CC4)nc3[C@@H](C)[C@@H]2[C@H]1O (some centres undefined)	nt	nt	nt	nt	nt	0%
Cn1c(-c2csc(-c3ccccc3)n2)n[nH]c1=S	3%	5%	5%	-2%	2%	32µM*
O=C1CC(c2ccc(Cl)cc2)CC(=O)C1CS(=O)(=O)c1ccccc1 (centres undefined)	?	1%	11%	?	8%	35µM*
COc1ccc(N=C2S[C@H]3[C@H]([C@@H](O)[C@H](O)C[C@@H]3C(N)=O)N2Cc2ccc(F)cc2)cc1	nt	nt	nt	nt	nt	52%
CC(C)C(=O)Nc1nnc(NC(=S)Nc2ccccc2)s1	10µM*	6%	0%	-12%	2%[57.1 µM]	?
CN1OC2C(=O)N(c3ccccc3)C(=O)C2C1c1ccc(F)cc1 (centres undefined)	19%	-7%	8%	32µM*	-3%	19%
FC(F)(F)c1cccc(N/N=C/c2ccc(Br)cc2)c1	nt	nt	nt	nt	nt	0.79µM*
CC1CCN(S(=O)(=O)c2ccc(NC(=S)NC(=O)c3ccc(Cl)cc3)cc2)CC1	7%[57.1 µM]	-6%	-1%	-11%	9%	14µM*
COc1ccc(-c2cc(C(=O)NC3CCNCC3)c3c(C)nn(-c4ccccc4)c3n2)cc1	nt	nt	nt	nt	nt	25µM*
O=C(c1ccccc1F)N1CCc2nc(C3CC3)nc(-c3ccc(Cl)cc3)c2C1	nt	nt	nt	nt	nt	45µM*
CC(=O)CCc1oc2ccc(C)cc2c1-c1ccccc1	7%[57.1 µM]	-5%	20%	-4%	8%[57.1 µM]	?
COCCO[C@H]1C(=O)N(C2CCN(S(C)(=O)=O)CC2)[C@H]1c1ccncc1	nt	nt	nt	nt	nt	1%
O=c1c(N2CCc3ccccc3C2)csc2ccc(Cl)cc12	14%[57.1 µM]	3%	-8%	-3%	1%[57.1 µM]	8%
SMILES	rTrxR1 inhibitor	GRP78 ERSR act	IDH1 R132H inh	Anesthetic bind	TrxR1 substrate	ALOX12 inh
NC1CCc2ccc([N+](=O)[O-])cc21 (centres undefined)	13%	-2%	nt	nt	-3%	nt
CC1(C)CC(=O)C(C(C2=C(O)CC(C)(C)CC2=O)c2ccc(Br)s2)C(=O)C1 (centres undefined)	4µM*	-14%	4%	?	-16%	16µM*
CCCCNC(=O)c1cnc(Cc2c[nH]c3ccccc23)c(I)c1	nt	nt	nt	nt	nt	40µM*
COc1ccc(N2CC(c3noc(-c4ccc(N(C)C)cc4)n3)CC2=O)cc1 (centres undefined)	nt	nt	nt	nt	nt	28%
CC(C)CC(=O)/C(=C/c1ccc(N(C)C)cc1)n1cncn1	-11%	-2%	11%	3%	-19%	0%
O=C(O)Cc1sc(Nc2ccc(Cl)cc2)nc1-c1cccs1	-5%[57.1 µM]	5%	-5%	-21%	-2%[57.1 µM]	14µM*
CC(C)NC(=O)c1nc(-c2cccc3[nH]ccc23)no1	nt	nt	nt	nt	nt	-11%
O=C1CCCC2=C1C(c1cccc(F)c1F)Nc1nonc1N2 (centres undefined)	nt	nt	nt	nt	nt	10%
Cc1ccc(/C=C2/NC(=O)N(Cc3ccccc3)C2=O)o1	1%[11.4 µM]	6%	2%	-17%	3%[11.4 µM]	32µM*
O=C(NCc1cc(=O)n2nc(-c3ccccc3)sc2n1)Nc1ccccc1	nt	nt	nt	nt	nt	-3%
COc1ccc(C)cc1NC(=O)CSc1ccc(-c2ccco2)nn1	16µM*	-3%	4%	-19%	3%	0%
O=C(/C=C/c1ccco1)NC(=S)Nc1ccccc1	45µM*	-1%	-16%	-12%	-12%	?
O=C1c2ccccc2NC(c2ccccc2O)N1O (centres undefined)	17%	-2%	12%	4%	-1%	?
Oc1c(Cl)cc(Cl)c2cccnc12	?	-6%	-5%	0%	-11%	20µM*!
CCOc1cc(NC(=S)Nc2ccccc2OC)c(OCC)cc1NC(=O)c1ccccc1C	-16%	-6%	-1%	53%	-8%	45µM*
COc1c(C2CC(=O)Nc3c2ncn3-c2cccc(Cl)c2)cc2c(c1OC)OCO2 (centres undefined)	nt	nt	nt	nt	nt	-17%
S=c1[nH]nc(COc2ccccc2)n1/N=C/c1ccccn1	-27%	-2%	2%	-12%	1%	1.6µM*
Cc1ccc(/C=C/C(=O)Nc2nccs2)o1	45µM*	2%	3%	-2%	-3%	?
O=S(=O)(NCc1ccccc1)N1CCCC1c1nc(-c2ccncc2)no1 (centres undefined)	nt	nt	nt	nt	nt	14%
CN1C(=O)C(CC(=O)N2CCCNCC2)(Cc2ccccc2)c2ccccc21 (centres undefined)	nt	nt	nt	nt	nt	13%
CCCn1c(C)cc(/C=C(\C#N)C(=O)OCC(=O)NC(=O)NCC)c1C	11%[57.1 µM]	-2%	0%	4%	10%	15%
O=C1NCCCCCCN(C(=O)c2cnccn2)[C@H]2CCCC[C@@H]12	nt	nt	nt	nt	nt	2%
Cc1oc(-c2ccccc2)nc1CC(=O)Nc1ccc(Cl)cc1Cl	nt	nt	nt	nt	nt	7.9µM*
O=[N+]([O-])c1ccc(N=Nc2ccc(O)cc2O)cc1	-3%	-7%	2%	-22%	-1%	?
Cc1ccc(S(=O)(=O)NC[C@H]2O[C@@H](CO)[C@@H](O)[C@H]2N2CCN(c3ncccn3)CC2)cc1	nt	nt	nt	nt	nt	16µM*

Screening data (PubChem)
